Test results as given in PubChem BioAssay.
Records with an inconclusive call do not appear. The source made the active and inactive calls.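 The calls were made as follows, unless noted: active = normalized viability below 100% at a tested concentration; inactive = the rest.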

Legend:
[1] = viability loss in pontine glioma line – cell-based, SU-DIPG-XVII, MIPE5.0, CellTiter-Glo, qHTS, dose response (AID 1347060; cut-off not given, nearly all actives have AC50 up to about 26 µM;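 as to AC50: cells exposed to compound for 48 hours before viability readout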); details: CellTiter-Glo ATP luminescence
[2] = viability loss in pontine glioma line – cell-based, SU-DIPG-XXV, MIPE5.0, CellTiter-Glo, qHTS, dose response (AID 1347065; cut-off not given, nearly all actives have AC50 up to about 26 µM;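 also: cells exposed to compound for 48 hours before ATP readout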); details: CellTiter-Glo ATP luminescence
[3] = JHH-DIPG-1 glioma cell viability, MIPE5.0 library, CellTiter-Glo luminescence, qHTS (AID 1347067; cut-off not given, nearly all actives have AC50 up to about 26 µM;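 also: cells exposed to compound for 48 hours before readout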); details: JHH-DIPG-1 glioma viability, CellTiter-Glo ATP luminescence
[4] = viability loss with induced miR-34 in A549 – imaging, A549 dox-inducible miR-34, nuclei and caspase counts, primary screen (AID 1347080;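 active = compounds whose cell count with miR-34 switched on is under 0.7 times the count with it off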); details: A549 miR-34 inducible, Hoechst nuclei count, 48 h
[5] = MELAS cybrid and Rieske KO viability enhancers – cell-based, MELAS cybrids, Rieske KO mouse fibroblasts, CellTiter-Glo, primary screen (AID 1508586;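 active = mean z-score across replicates of 1.96 or higher in either the MELAS or the Rieske mutant cell line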;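 also: z relative to plate mean and SD of compound and empty wells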); details: low glucose
[6] = growth inhibition of DIPG cells – cell-based, MIPE5.0 library, qHTS (AID 1347068; cut-off not given, nearly all actives have IC50 up to about 30 µM;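 as to IC50: cells exposed to compound for 48 hours before viability readout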); details: SU-DIPG-XXV viability
[7] = drug combination growth inhibition, ovarian cancer – cell-based, oncology-focused library, rucaparib conditional, profiling panel (AID 1508598); details: patient-derived ovarian cancer cells, CellTiter-Glo viability, 144 h, stronger effect = lower value
[8] = growth inhibition of DIPG cells – cell-based, MIPE4.0 library, CellTiter-Glo luminescence, qHTS (AID 1347066; cut-off not given, nearly all actives have AC50 up to about 30 µM;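 also: cells exposed to compound for 48 hours before readout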); details: SU-DIPG-VI viability, CellTiter-Glo ATP luminescence

COc1cc2ncnc(Nc3ccc(O)c(Br)c3)c2cc1OC
3410: cell count ([4]; measured here: total cells with miR-34 induction, stronger effect = lower value)
active: AC50 [1] 16.6 µM | AC50 [2] 14.8 µM | AC50 [3] 13.2 µM | fold change ([4]; stronger effect = lower value, cell number ratio, induced over uninduced) 0.645
0.931: fold change ([4]; measured here: relative caspase fold change +Dox/-Dox)
-0.0359: z-score ([5]; Rieske KO mouse fibroblast survival, CellTiter-Glo 72 h)
5290: cell count ([4]; measured here: total cells without miR-34 induction)
inactive: z-score ([5]; MELAS cybrid survival, CellTiter-Glo 48 h, stronger effect = higher value) -0.521

COC(=O)[C@H]1[C@@H](O)[C@@]2(O)c3c(OC)cc(O[C@@H]4O[C@@H]([C@@H](O)CO)CO[C@H]4OC)cc3O[C@@]2(c2ccc(OC)cc2)[C@@H]1c1ccccc1
inactive: outcome [6]
active: AC50 [1] 8.33 µM | AC50 [2] 5.25 µM

C=CC(=O)N1CC(N2CCN(C(=O)CNc3cc(C4(C)CC4)c(Cl)cc3O)CC2)C1
inactive: outcome [1] | outcome [2] | outcome [6]

C[C@H](NC(=O)CCC(F)(F)F)C(=O)N[C@@H]1C(=O)N(CCO)c2ncccc2-c2ccccc21
inactive: outcome [1] | outcome [3]

CC(C)Oc1ccc(C(=O)N[C@H](CNC(=O)CN(C)C)Cc2ccc(-c3cn4cccc([C@H](C)O)c4n3)cc2)cc1Cl
active: AC50 [1] 0.0525 µM | AC50 [2] 0.0295 µM | viability ([7]; at 0.0195 µM, OCI-C5x cells, with rucaparib 10 µM, 100% = cells with rucaparib alone) 69.6% | viability ([7]; at 0.0195 µM, OCI-C5x cells, without rucaparib) 73.7% | viability ([7]; at 0.0195 µM, OCI-P5x cells, with rucaparib 20 µM, 100% = cells with rucaparib alone) 76.4% | viability ([7]; at 0.0195 µM, OCI-P5x cells, without rucaparib) 38.4% | viability ([7]; at 0.0781 µM, OCI-C5x cells, with rucaparib 10 µM, 100% = cells with rucaparib alone) 57.4% | viability ([7]; at 0.0781 µM, OCI-C5x cells, without rucaparib) 72.4% | viability ([7]; at 0.0781 µM, OCI-P5x cells, with rucaparib 20 µM, 100% = cells with rucaparib alone) 66.4% | viability ([7]; at 0.0781 µM, OCI-P5x cells, without rucaparib) 30.8% | viability ([7]; at 0.313 µM, OCI-C5x cells, with rucaparib 10 µM, 100% = cells with rucaparib alone) 57.8% | viability ([7]; at 0.313 µM, OCI-C5x cells, without rucaparib) 65% | viability ([7]; at 0.313 µM, OCI-P5x cells, with rucaparib 20 µM, 100% = cells with rucaparib alone) 62.3% | viability ([7]; at 0.313 µM, OCI-P5x cells, without rucaparib) 28.3% | viability ([7]; at 1.25 µM, OCI-C5x cells, with rucaparib 10 µM, 100% = cells with rucaparib alone) 61.8% | viability ([7]; at 1.25 µM, OCI-C5x cells, without rucaparib) 72.8% | viability ([7]; at 1.25 µM, OCI-P5x cells, with rucaparib 20 µM, 100% = cells with rucaparib alone) 62.6% | viability ([7]; at 1.25 µM, OCI-P5x cells, without rucaparib) 26.8% | viability ([7]; at 5 µM, OCI-C5x cells, with rucaparib 10 µM, 100% = cells with rucaparib alone) 79.5% | viability ([7]; at 5 µM, OCI-C5x cells, without rucaparib) 89.6% | viability ([7]; at 5 µM, OCI-P5x cells, with rucaparib 20 µM, 100% = cells with rucaparib alone) 63.4% | viability ([7]; at 5 µM, OCI-P5x cells, without rucaparib) 25.3%
inactive: outcome [3] | viability ([7]; at 0.000305 µM, OCI-C5x cells, with rucaparib 10 µM, 100% = cells with rucaparib alone) 116% | viability ([7]; at 0.000305 µM, OCI-C5x cells, without rucaparib) 118% | viability ([7]; at 0.000305 µM, OCI-P5x cells, with rucaparib 20 µM, 100% = cells with rucaparib alone) 118% | viability ([7]; at 0.000305 µM, OCI-P5x cells, without rucaparib) 103% | viability ([7]; at 0.00122 µM, OCI-C5x cells, with rucaparib 10 µM, 100% = cells with rucaparib alone) 112% | viability ([7]; at 0.00122 µM, OCI-C5x cells, without rucaparib) 123% | viability ([7]; at 0.00122 µM, OCI-P5x cells, with rucaparib 20 µM, 100% = cells with rucaparib alone) 107% | viability ([7]; at 0.00122 µM, OCI-P5x cells, without rucaparib) 107% | viability ([7]; at 0.00488 µM, OCI-C5x cells, with rucaparib 10 µM, 100% = cells with rucaparib alone) 117% | viability ([7]; at 0.00488 µM, OCI-C5x cells, without rucaparib) 115% | viability ([7]; at 0.00488 µM, OCI-P5x cells, with rucaparib 20 µM, 100% = cells with rucaparib alone) 107% | viability ([7]; at 0.00488 µM, OCI-P5x cells, without rucaparib) 101%

Nc1nccn2c(C3CCC(C(=O)O)CC3)nc(-c3cc4cccc(Cl)c4[nH]3)c12 (stereo not drawn)
active: AC50 [1] 4.17 µM | AC50 [2] 2.63 µM
inactive: outcome [6]

Cn1ncc(NC(=O)c2nc(-c3c(F)cccc3F)sc2N)c1N1CC[C@@H](N)[C@H](F)CC1
inactive: outcome [1] | outcome [3]

[2H]C([2H])(Nc1nc(-c2ccccc2C([2H])(C([2H])([2H])[2H])C([2H])([2H])[2H])ncc1C)c1ccc(-n2ccnn2)cc1
inactive: outcome [1] | outcome [2] | outcome [6]

CN(C)c1ccc(Nc2nc(N)n(C(=O)c3c(F)cccc3F)n2)cc1
active: AC50 [1] 8.33 µM | AC50 [2] 5.25 µM | IC50 [6] 14.8 µM

N#Cc1cccc(-c2c[nH]c3ncnc(N4CCOCC4)c23)c1
inactive: outcome [1] | outcome [2] | outcome [6]

CO[C@@H]1[C@H](N(C)C(=O)c2ccccc2)C[C@H]2O[C@]1(C)n1c3ccccc3c3c4c(c5c6ccccc6n2c5c31)C(=O)NC4
active: AC50 [1] 1.66 µM
inactive: outcome [8]
